# Most compounds without a hit are left out; they make up all but 21% or so of the library.
# CHX counter = Cycloheximide Counterscreen for Small Molecule Inhibitors of Shiga Toxin | AID 2314, 2010 | 300,000 tested, 12% active | max response, % | cell reporter, cycloheximide protein synthesis inhibition counterscreen; in the data active = max response mostly above about 13%, no sharp cut-off; inactive = mostly below about 14%; also: read at 38.3 µM for the half of the compounds with a filed dose
# Shiga toxin inh = A qHTS for Small Molecule Inhibitors of Shiga Toxin; Vero cells, Shiga toxin protein synthesis inhibition reporter; inhibition, % at 38.7 µM; 290,000 tested, 9.2% active; AID 2315, 2010; in the data active = inhibition mostly above about 28%, no sharp cut-off; inactive = mostly below about 43%
# Pf growth 48h = Primary qHTS for delayed death inhibitors of the malarial parasite plastid, 48 hour incubation; 310,000 tested, 5.9% active; P. falciparum luciferase growth in erythrocytes, 48 h; Potency, µM (titrated, usually from 28.7 µM), hits mostly inhibitors
#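 Firefly luciferase activity from engineered P. falciparum reports growth; inhibitors lower the luminescent signal. Cultures contained 2% hematocrit erythrocytes at 0.1% final parasitemia.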
# Pf growth 96h = Primary qHTS for delayed death inhibitors of the malarial parasite plastid, 96 hour incubation | AID 504834, 2011 | P. falciparum luciferase reporter growth, 96 h | Potency, µM (series often up to 28.7 µM), most hits filed as inhibitors | 320,000 tested, 6.9% active
#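 Parasite growth measured via integrated firefly luciferase reporter in P. falciparum. Infected erythrocytes at 2% hematocrit, 0.05% parasitemia final were treated 96 hours at 37 C under 5% CO2, and luminescence was read.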
# SARS PLP yeast = qHTS of Yeast-based Assay for SARS-CoV PLP; Potency, µM (highest dose often 32.9 µM), most hits filed as activators; S. cerevisiae expressing SARS-CoV PLpro, growth rescue; 330,000 tested, 0.19% active; calls by dose curve; also: nearly all actives have a fitted effect of over 55% in size
# NS1 function inh = qHTS Assay for Inhibitors of Influenza NS1 Protein Function | Potency, µM (top dose mostly 46.1 µM) | 270,000 tested, 0.4% active; calls by dose curve; also: actives are rising curves; nearly all actives have a fitted effect of over 50% in size
#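 Read-out: OD600 growth recovery of NS1-expressing budding yeast. Cells grown overnight at 30C in -URA glucose medium, washed, resuspended and diluted 1:100 in 2% galactose assay medium, pH 6.0. Same strain lacking NS1 served as positive control.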
# Hits are given with their value; 0 = inactive; ? = inconclusive; - = not tested or not shown. Unless noted, calls follow the shape of the dose curve; as a rule, active = well fitted inhibition curve with a large enough effect; inconclusive = small, poorly fitted or top-dose-only effect, or another doubt; inactive = no such curve, though single readings can be large or run the other way.
SMILES,CHX counter,Shiga toxin inh,Pf growth 48h,Pf growth 96h,SARS PLP yeast,NS1 function inh
CCOC(=O)c1c(S(=O)(=O)N2CCCCC2C)c(C)n(C)c1C (stereo not drawn),0,0,0,1.7µM,0,0
COc1ccc(-c2cc(C(=O)O)no2)cc1,0,0,0,0,0,0
CCCC(=O)Nc1nc(C)c(-c2csc(Nc3ccccc3C)n2)s1,0,0,11.7µM,?,0,0
CN(Cc1ccccc1)C(=O)COC(=O)c1ccc(Cl)c(N)c1,51,67,0,?,0,0
CC(=O)c1cccc(Oc2cc(NN3CCCCC3)c([N+](=O)[O-])cc2[N+](=O)[O-])c1,0,0,0,12µM,0,0
CCOc1cccc(CN2CCC(n3nccc3NC(=O)CCCc3ccccc3)CC2)c1,0,0,10.4µM,?,0,0
CN(C)/C=C1\Oc2ccc3ccccc3c2C1=O,34.0,116.2,0,0,0,-
Cc1nc2c([nH]1)c(=O)n(C)c(=O)n2Cc1ccco1,-,-,0,5.36µM,-,0
COC(=O)c1cc(CSC(=N)N)ccc1OCCC(C)C,0,0,4.65µM,6.57µM,0,0
O=C1NC(c2cn(-c3ccccc3)nc2-c2cccs2)C(C(=O)c2cccnc2)C(O)(C(F)(F)F)N1 (stereo not drawn),0,0,-,13µM,0,0
COc1cc(C(C(=O)NC2CCCC2)N(C(=O)c2snc(C(N)=O)c2N)c2ccccc2)cc(OC)c1OC (stereo not drawn),0,0,?,8.3µM,0,?
COc1ccc(Nc2nnc(-c3ccccc3)c3ccccc23)cc1C(=O)N1CCCCC1,0,0,9.3µM,1.2µM,0,0
CCOC(=O)CC(=O)Nc1nc2ccccc2s1,0,0,0,?,0,0
CCCCCn1c(N2CCN(c3cccc(Cl)c3)CC2)nc2c1c(=O)[nH]c(=O)n2C,0,0,-,5.9µM,0,0
CC(=O)NNC(=O)CCn1nnc(-c2ccc(Cl)cc2)n1,0,0,0,0,0,0
CC(=O)CC(=O)Nc1cccc2c1CCCC2,0,0,0,0,0,0
COc1ccccc1-n1c(C)c(C(C)=O)c2cc(O)ccc21,0,-,?,?,0,0
Cc1ccc(N(C(=O)Cn2nnc(-c3cccs3)n2)C(C(=O)NC2CCCC2)c2ccncc2)cc1 (stereo not drawn),0,0,?,0,0,0
O=C(c1cccs1)N1CCCC(c2nc3c(nnn3Cc3c(Cl)cccc3Cl)c(=O)[nH]2)C1 (stereo not drawn),0,0,13µM,?,0,0
Cc1ccc(NC(=O)[C@H](NC(=O)[C@@H]2Cc3ccccc3CN2)c2ccccc2)cc1C,17.4,0,0,?,0,0
Cc1cccc(C)c1NC(=O)c1cnn(-c2ccccc2)c1C,0,0,0,?,0,0
COc1ccc(CNC(=O)c2ccc(Cn3nc(C)cc3C)o2)cc1,0,0,0,1.47µM,0,0
Cc1ccccc1OCCCCc1c(C)n[nH]c1C,0,0,0,0,?,0
CCOc1cccc(C(=O)Nc2ccc(NC(=O)c3cc4ccccc4o3)c(OC)c2)c1,0,0,0,0,0,0
CCCOc1ccc(NC(=O)CC2C(=O)N(C)C(=S)N2Cc2cccs2)cc1 (stereo not drawn),0,0,11.7µM,?,0,0
SMILES,CHX counter,Shiga toxin inh,Pf growth 48h,Pf growth 96h,SARS PLP yeast,NS1 function inh
COC(=O)c1ccc(/C=N/Nc2nc(-c3ccccc3)cs2)cc1,0,0,0,0,0,0
COc1ccc2nc(N3CCC(C)CC3)c(C#N)cc2c1,44.1,92.2,0,-,0,0
COc1ccc(-c2csc(Nc3ncccc3C)n2)cc1OC,34,139,0,?,0,0
Fc1ccc(CNc2ccccn2)cc1,20,26,0,0,0,0
CCn1c(SCC(=O)Nc2cc(Cl)ccc2OC)nnc1C1CC1,0,0,0,0,0,0
CC(C)c1ccccc1NC(=O)Cn1c(-c2ccccc2Cl)nc2ccccc21,0,0,0,0,0,0
CCC(=O)Nc1cnc(NC(=O)c2cccc(F)c2)cc1C,0,0,0,0,0,0
O=C(Nc1nc(-c2cccc(Br)c2)cs1)Oc1ccccc1,0,0,0,0,0,0
CS(=O)(=O)c1ccccc1COC(=O)Nc1ccc(Cl)cc1,21,0,0,0,0,0
CC1(c2ccccc2)CC(C)(C)n2c(O)c(C3=NC(=S)NC3=O)c3cccc1c32 (stereo not drawn),0,0,0,0,0,0
O=C(CSC1=NS(=O)(=O)c2ccccc2N1)NCCc1ccccc1,-,-,0,0,0,-

# Compound activity from PubChem BioAssay.
